Source: PubChem BioAssay (Tox21)
Inconclusive results are not listed. Calls of active or inactive are those of the source. The call rests on the fitted dose curve; in most records, active means well fitted curve in the direction sought with a large enough effect in the repeat runs; inconclusive means weak or mixed curves; inactive means no such curve, though single readings can be large; an effect the other way counts as inactive or inconclusive.

Experiments:
[1] = qHTS RealTime-Glo MT Cell Viability Assay in HEK293 cells - 16 hour (AID 1224872); further: top concentration of the series differs between compounds; nearly all actives have a fitted effect of over 50% in size
Summary of the method: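 Luminescence generated by NanoLuc from substrate produced by living HEK293 cells served as the viability signal. Each value reflects the reading at its stated time point during continuous 40 h compound exposure at 37 C.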

[2] = qHTS RealTime-Glo MT Cell Viability Assay in HepG2 cells - 8 hour (AID 1224873); further: nearly all actives have a fitted effect of over 55% in size
Summary of the method: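 HepG2 cells (600/well) mixed with RealTime-Glo MT reagent, settled 5 h at 37 C/5% CO2 before compound addition. Nonlytic NanoLuc luminescence from viable-cell prosubstrate reduction read repeatedly during 40 h treatment at 37 C.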

[3] = qHTS RealTime-Glo MT Cell Viability Assay in HEK293 cells - 40 hour (AID 1224874); details: RealTime-Glo luminescence; max response: hits give low values; further: nearly all actives have a fitted effect of over 50% in size
Summary of the method: (§1)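 600 HEK293 cells per well, dispensed already mixed with RealTime-Glo MT reagents. Compound dosing came 5 h later. The same wells were read for luminescence at 0, 8, 16, 24, 32 and 40 h of exposure at 37 C.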

[4] = A CellTox Green Cytotoxicity Assay to monitor cytotoxicity in HEK293 cells - 24 hour (AID 1224875); further: series mostly up to about 77 µM; nearly all actives have a fitted effect of over 45% in size
Summary of the method: (§2)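 Dead-cell fluorescence measured kinetically: asymmetric cyanine dye, HEK293, 600 cells/well, 5 h settle, 23 nL cpd/DMSO, 37 C, reads 0–40 h every 8 h.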

[5] = A CellTox Green Cytotoxicity Assay to monitor cytotoxicity in HepG2 cells - 16 hour (AID 1224876); further: nearly all actives have a fitted effect of over 45% in size
Summary of the method: (§3)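 First, HepG2 cells (600/well) mixed with reagent were plated; second, after 5 h at 37 C they received compounds via pintool; third, fluorescence was measured at 0 h through 40 h at 8 h intervals.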

[6] = qHTS RealTime-Glo MT Cell Viability Assay in HepG2 cells - 32 hour (AID 1224877); further: nearly all actives have a fitted effect of over 55% in size
Summary of the method: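 Tox21 10K library screened in qHTS format on HepG2 cells carrying RealTime-Glo reagents. Compounds were added after a 5 h preincubation, and the luminescent signal from continuous culture was measured repeatedly during 40 h treatment.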

[7] = A CellTox Green Cytotoxicity Assay to monitor cytotoxicity in HepG2 cells - 24 hour (AID 1224878); further: nearly all actives have a fitted effect of over 45% in size
Summary of the method: as §3

[8] = A CellTox Green Cytotoxicity Assay to monitor cytotoxicity in HepG2 cells - 40 hour (AID 1224879); further: nearly all actives have a fitted effect of over 40% in size
Summary of the method: as §3

[9] = qHTS RealTime-Glo MT Cell Viability Assay in HEK293 cells - 0 hour (AID 1224880); further: top concentration of the series differs between compounds; nearly all actives have a fitted effect of over 45% in size
Summary of the method: as §1

[10] = A CellTox Green Cytotoxicity Assay to monitor cytotoxicity in HEK293 cells - 32 hour (AID 1224881); further: nearly all actives have a fitted effect of over 40% in size
Summary of the method: as §2
On the % scale 0 is the no-effect control and ±100 the full control effect.

CC(C)NC(=O)c1ccccc1N
inactive: Potency [1] | outcome [2] | max response [3] 0.226% | Potency [4] | Potency [5] | Potency [6] | Potency [7] | Potency [8] | Potency [9] | Potency [10]

CCOC(OCC)OCC
inactive: Potency [1] | outcome [2] | max response [3] -1.36% | Potency [4] | Potency [5] | Potency [6] | Potency [7] | Potency [8] | Potency [9] | Potency [10]

COc1ccc(CN(CCN(C)C)c2ncccn2)cc1
inactive: Potency [1] | outcome [2] | max response [3] 4.01% | Potency [4] | Potency [5] | Potency [6] | Potency [7] | Potency [8] | Potency [9] | Potency [10]

CCCCCCCCCCCCCCCCCCCl
inactive: activity change, negative = cytotoxicity [1] 3.04% [at 6.97 µM] | viability change, negative = cytotoxic [2] -0.0977% [at 6.97 µM] | max response [3] 5.75% | activity change [4] 2.36% [at 6.97 µM, hits give high values] | cytotoxicity increase [5] -7.85% [at 6.97 µM] | activity change, negative = cytotoxic [6] 2.68% [at 6.97 µM] | cytotoxicity [7] -10.6% [at 6.97 µM] | cytotoxicity increase [8] -13.3% [at 6.97 µM] | activity change, negative = cytotoxicity [9] 8.32% [at 6.97 µM] | cytotoxicity increase [10] 3.09% [at 6.97 µM]

OCCCO
inactive: Potency [1] | outcome [2] | max response [3] 16.2% | Potency [4] | Potency [5] | Potency [6] | Potency [7] | Potency [8] | Potency [9] | Potency [10]

CC/C=C\CCO
inactive: Potency [1] | outcome [2] | max response [3] 15.9% | Potency [4] | Potency [5] | Potency [6] | Potency [7] | Potency [8] | Potency [9] | Potency [10]

C[C@H](N)C(=O)N[C@@H](C)C(=O)NC1[C@H]2CN(c3nc4c(cc3F)c(=O)c(C(=O)O)cn4-c3ccc(F)cc3F)C[C@@H]12 (stereo not given in full)
inactive: Potency [1] | outcome [2] | max response [3] 0.749% | Potency [4] | Potency [5] | Potency [6] | Potency [7] | Potency [8] | Potency [9] | Potency [10]

CC(C)CCCCCOC(=O)CS
inactive: Potency [1] | outcome [2] | max response [3] 4.02% | Potency [4] | Potency [5] | Potency [6] | Potency [7] | Potency [8] | Potency [9] | Potency [10]

C[C@@H](O)[C@H]1C(=O)N2C(C(=O)O)=C(S[C@@H]3CN[C@H](CNS(N)(=O)=O)C3)[C@H](C)[C@H]12
inactive: Potency [1] | outcome [2] | max response [3] 2.56% | Potency [4] | Potency [5] | Potency [6] | Potency [7] | Potency [8] | Potency [9] | Potency [10]

O=C1OC(=O)C2CC=CCC12 (stereo not given)
inactive: Potency [1] | outcome [2] | max response [3] 0.701% | Potency [4] | Potency [5] | Potency [6] | Potency [7] | Potency [8] | Potency [9] | Potency [10]

COc1ccc(/C(C)=C/C(=O)O)c(OC)c1
inactive: Potency [1] | outcome [2] | max response [3] 6.45% | Potency [4] | Potency [5] | Potency [6] | Potency [7] | Potency [8] | Potency [9] | Potency [10]

CCC(CC)C(=O)O
inactive: Potency [1] | outcome [2] | max response [3] 15% | Potency [4] | Potency [5] | Potency [6] | Potency [7] | Potency [8] | Potency [9] | Potency [10]

CC(=O)Nc1cccc(N)c1
inactive: Potency [1] | outcome [2] | max response [3] 15% | Potency [4] | Potency [5] | Potency [6] | Potency [7] | Potency [8] | Potency [9] | Potency [10]

C=CC(C)(O)CC/C=C(/C)CCC=C(C)C (stereo not given)
inactive: Potency [1] | outcome [2] | max response [3] 0.65% | Potency [4] | Potency [5] | Potency [6] | Potency [7] | Potency [8] | Potency [9] | Potency [10]

O=C(O)CNc1ccccc1
inactive: Potency [1] | outcome [2] | max response [3] 5.54% | Potency [4] | Potency [5] | Potency [6] | Potency [7] | Potency [8] | Potency [9] | Potency [10]

CCOc1ccccc1O
inactive: Potency [1] | outcome [2] | max response [3] -54.1% | Potency [4] | Potency [5] | Potency [6] | Potency [7] | Potency [8] | Potency [9] | Potency [10]

CC(C)Oc1ccccc1O
inactive: Potency [1] | outcome [2] | max response [3] 2.84% | Potency [4] | Potency [5] | Potency [6] | Potency [7] | Potency [8] | Potency [9] | Potency [10]

CC(=O)Nc1ccn(C2COC(COC(=O)c3ccccc3)O2)c(=O)n1 (stereo not given)
inactive: Potency [1] | outcome [2] | max response [3] 3.96% | Potency [4] | Potency [5] | Potency [6] | Potency [7] | Potency [8] | Potency [9] | Potency [10]

CC1(C)CC(O)CC(C)(C)N1[O]
inactive: Potency [1] | outcome [2] | max response [3] 6.37% | Potency [4] | Potency [5] | Potency [6] | Potency [7] | Potency [8] | Potency [9] | Potency [10]

c1ccc(-c2ccc(-c3ccccc3)cc2)cc1
inactive: activity change, negative = cytotoxicity [1] 0.695% [at 15.8 µM] | viability change, negative = cytotoxic [2] 0.239% [at 15.8 µM] | max response [3] 0.336% | activity change [4] -5.55% [at 15.8 µM, hits give high values] | cytotoxicity increase [5] -3.4% [at 15.8 µM] | activity change, negative = cytotoxic [6] 2.08% [at 15.8 µM] | cytotoxicity [7] -1.79% [at 15.8 µM] | cytotoxicity increase [8] 1.53% [at 15.8 µM] | activity change, negative = cytotoxicity [9] 1.15% [at 15.8 µM] | cytotoxicity increase [10] -3.83% [at 15.8 µM]

CO[C@@H]1[C@@H](O[C@@H]2O[C@H](C)[C@@H](O[C@H]3C[C@@](C)(O)[C@@H](O)[C@H](C)O3)[C@H](N(C)C)[C@H]2O)[C@@H](CC=O)C[C@@H](C)[C@@H](O[C@@H]2CC[C@H](N(C)C)[C@@H](C)O2)/C=C/C=C/C[C@@H](C)OC(=O)C[C@H]1OC(C)=O
inactive: Potency [1] | outcome [2] | max response [3] 1.04% | Potency [4] | Potency [5] | Potency [6] | Potency [7] | Potency [8] | Potency [9] | Potency [10]

CCCc1ccc(OC)cc1
inactive: Potency [1] | outcome [2] | max response [3] 11.9% | Potency [4] | Potency [5] | Potency [6] | Potency [7] | Potency [8] | Potency [9] | Potency [10]
